Several values for one entry are separate records, joined by “and”; a condition that tells them apart may be missing. Equal values may be shown once. About 2,000 (36%) of roughly 5,500 compounds were called active. Not shown: some 18% with an inconclusive outcome. Cut-off read from the data, not from the text of the source: active = normalized growth mostly below about 0.91 (no sharp cut-off); inconclusive = no clear call, values can overlap the other calls; inactive = mostly above about 0.92. Some of the results follow.
Assay: chemical genetic growth profiling, strain panel (AID 1159580);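 note: tested at 20 µM; growth read once vehicle control cultures reached saturation at 30 °C; 1 = growth at the plate median or of vehicle wells; lower values mean less growth of the strain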
Conditions: S. cerevisiae deletion strains, growth OD

Measured: normalized growth

COC(=O)[C@@H]1OC(=O)[C@H]2O[C@@]23[C@@]1(C)CCC1[C@@]2(C)CCC(=O)C(C)(C)C2C[C@@H](OC(C)=O)[C@]13C (some centres not stated)
inactive: locus YAL021C, strain ccr4, hits give low values 1.04 | locus YAL026C, strain drs2, hits give low values 0.992 | locus YAL030W, strain snc1, hits give low values 0.989 | locus YBL061C, strain skt5, hits give low values 0.994 | locus YBR009C, strain hhf1, hits give low values 1.03 | locus YBR021W, strain FUR4, hits give low values 0.997 | locus YBR023C, strain chs3, hits give low values 1 | locus YBR171W, strain sec66, hits give low values 0.959 | locus YBR229C, strain ROT2, hits give low values 1.01 | locus YBR231C, strain swc5, hits give low values 0.974 | locus YBR279W, strain paf1, hits give low values 1.02 | locus YCL011C, strain gbp2, hits give low values 0.998 | locus YCL016C, strain dcc1, hits give low values 1.03 | locus YCL029C, strain bik1, hits give low values 0.997 | locus YCL069W, strain vba3, hits give low values 0.987 | locus YCR088W, strain abp1, hits give low values 0.972 | locus YDL005C, strain med2, hits give low values 0.969 | locus YDL035C, strain GPR1, hits give low values 0.998 | locus YDL040C, strain nat1, hits give low values 0.987 | locus YDL074C, strain BRE1, hits give low values 1.01 | locus YDL101C, strain DUN1, hits give low values 1.02 | locus YDL134C, strain PPH21, hits give low values 1.01 | locus YDL185W, strain tfp1, hits give low values 1.01 | locus YDL192W, strain arf1, hits give low values 0.988 | locus YDR001C, strain nth1, hits give low values 0.983 | locus YDR069C, strain doa4, hits give low values 0.953 | locus YDR101C, strain arx1, hits give low values 0.993 | locus YDR137W, strain rgp1, hits give low values 1 | locus YDR159W, strain sac3, hits give low values 0.92 | locus YDR162C, strain NBP2, hits give low values 0.999 | locus YDR195W, strain ref2 0.926 | locus YDR297W, strain sur2, hits give low values 1 | locus YDR318W, strain mcm21, hits give low values 1.01 | locus YDR334W, strain swr1, hits give low values 0.967 | locus YDR388W, hits give low values 1.01 | locus YDR392W, strain spt3, hits give low values 0.993 | locus YDR502C, strain sam2, hits give low values 1.02 | locus YEL003W, strain gim4, hits give low values 0.986 | locus YEL037C, strain rad23, hits give low values 0.974 | locus YEL061C, strain CIN8 (second series), hits give low values 0.975 | locus YEL061C, strain CIN8, hits give low values 1 | locus YER015W, strain faa2, hits give low values 0.98 | locus YER016W, strain bim1, hits give low values 0.98 | locus YER110C, hits give low values 1 | locus YER111C, strain swi4, hits give low values 0.984 | locus YER155C, strain BEM2 (second series), hits give low values 1.01 | locus YER155C, strain BEM2, hits give low values 1.01 | locus YER167W, strain BCK2, hits give low values 0.988 | locus YFR010W, strain ubp6, hits give low values 0.966 | locus YGL078C, strain dbp3, hits give low values 1.02 | locus YGL086W, strain mad1, hits give low values 1 | locus YGL167C, strain pmr1, hits give low values 0.993 | locus YGL173C, strain kem1, hits give low values 0.985 | locus YGL227W, strain vid30, hits give low values 0.986 | locus YGL240W, strain doc1, hits give low values 0.953 | locus YGL248W, strain PDE1, hits give low values 1.02 | locus YGL253W, strain hxk2, hits give low values 0.958 | locus YGR135W, strain pre9, hits give low values 1.06 | locus YGR252W, strain gcn5, hits give low values 1.05 | locus YHR013C, strain ard1, hits give low values 1 | locus YHR027C, strain rpn1, hits give low values 0.976 | locus YHR030C, strain SLT2, hits give low values 1 and 0.997 | locus YHR079C, strain IRE1 (second series), hits give low values 1.01 | locus YHR079C, strain IRE1, hits give low values 0.999 | locus YHR094C, strain hxt1, hits give low values 1.02 | locus YHR129C, strain ARP1, hits give low values 1.01 | locus YHR142W, strain chs7, hits give low values 0.976 | locus YHR200W, strain rpn10, hits give low values 1.02 | locus YIL066C, strain RNR3, hits give low values 0.984 | locus YIL073C, strain SPO22, hits give low values 0.998 | locus YIL125W, strain kgd1, hits give low values 1 | locus YIR030C, strain dcg1, hits give low values 0.998 | locus YJL092W, strain hpr5, hits give low values 0.971 | locus YJL095W, strain BCK1 (second series), hits give low values 0.964 | locus YJL095W, strain BCK1, hits give low values 1.03 and 0.994 | locus YJL115W, strain asf1, hits give low values 0.965 | locus YJL129C, strain trk1, hits give low values 0.939 | locus YJL134W, strain LCB3, hits give low values 0.994 | locus YJL154C, strain vps35, hits give low values 0.989 | locus YJL164C, strain tpk1, hits give low values 1.03 | locus YJL166W, strain qcr8, hits give low values 0.972 | locus YJL168C, strain set2, hits give low values 1.01 | locus YJL187C, strain SWE1 (second series), hits give low values 1.04 | locus YJR066W, strain TOR1, hits give low values 0.912 | locus YKL009W, strain mrt4, hits give low values 0.977 | locus YKL068W, hits give low values 0.998 | locus YKL085W, strain MDH1 (second series), hits give low values 0.998 | locus YKL085W, strain MDH1, hits give low values 0.998 | locus YKL160W, strain elf1, hits give low values 1.07 | locus YKL190W, strain CNB1, hits give low values 1 | locus YKR001C, strain vps1, hits give low values 0.994 | locus YKR026C, strain gcn3, hits give low values 0.966 | locus YKR091W, strain srl3, hits give low values 0.992 | locus YLL001W, strain dnm1, hits give low values 0.992 | locus YLL026W, hits give low values 0.981 | locus YLL041C, strain sdh2, hits give low values 0.98 | locus YLR027C, strain aat2, hits give low values 0.99 | locus YLR039C, strain RIC1, hits give low values 1.03 | locus YLR058C, strain SHM2, hits give low values 1.01 | locus YLR102C, strain apc9, hits give low values 1 | locus YLR113W, strain HOG1, hits give low values 1.01 | locus YLR221C, strain rsa3, hits give low values 0.987 | locus YLR258W, strain gsy2, hits give low values 1 | locus YLR262C, strain YPT6 (second series), hits give low values 1 | locus YLR268W, strain sec22, hits give low values 0.991 | locus YLR320W, strain mms22, hits give low values 0.995 | locus YLR342W, strain FKS1 (second series), hits give low values 1.04 | locus YLR342W, strain FKS1, hits give low values 0.992 | locus YLR357W, strain rsc2, hits give low values 0.967 | locus YLR370C, strain arc18, hits give low values 0.989 | locus YLR371W, strain rom2, hits give low values 0.997 | locus YLR384C, strain iki3, hits give low values 0.985 | locus YLR418C, strain cdc73, hits give low values 1.04 | locus YML016C, strain PPZ1, hits give low values 1 | locus YML032C, strain rad52, hits give low values 0.996 | locus YML120C, strain ndi1, hits give low values 1.01 | locus YML124C, strain tub3, hits give low values 1.01 | locus YMR058W, strain fet3, hits give low values 0.993 | locus YMR078C, strain ctf18, hits give low values 1.01 | locus YMR125W, strain sto1, hits give low values 0.983 | locus YMR129W, hits give low values 0.987 | locus YMR205C, strain PFK2, hits give low values 1.01 | locus YMR223W, strain ubp8, hits give low values 1.01 | locus YMR231W, strain pep5, hits give low values 0.981 | locus YMR307W, strain GAS1, hits give low values 0.917 | locus YNL067W, strain RPL9B, hits give low values 1.04 | locus YNL071W, strain lat1, hits give low values 0.976 | locus YNL153C, strain GIM3, hits give low values 1.03 | locus YNL183C, strain NPR1, hits give low values 0.929 | locus YNL209W, strain ssb2, hits give low values 0.982 | locus YNL233W, strain BNI4, hits give low values 1.02 | locus YNL248C, strain rpa49, hits give low values 0.907 | locus YNL250W, strain rad50, hits give low values 1.03 | locus YNL271C, strain bni1, hits give low values 1.01 | locus YNL298W, strain CLA4, hits give low values 0.993 | locus YNL307C, strain MCK1, hits give low values 1.02 | locus YNL322C, strain KRE1 (second series), hits give low values 0.959 | locus YNR049C, strain mso1, hits give low values 0.966 | locus YNR052C, strain pop2, hits give low values 1.03 | locus YOL006C, strain TOP1, hits give low values 1.02 | locus YOL012C, strain htz1 1.17 | locus YOL147C, strain pex11, hits give low values 0.998 | locus YOR001W, strain rrp6, hits give low values 0.909 | locus YOR061W, strain CKA2, hits give low values 0.987 | locus YOR069W, strain VPS5, hits give low values 0.999 | locus YOR070C, strain gyp1, hits give low values 1 | locus YOR080W, strain dia2, hits give low values 0.978 | locus YOR083W, strain WHI5, hits give low values 1.08 | locus YOR106W, strain vam3, hits give low values 1.03 | locus YOR136W, strain idh2, hits give low values 1.01 | locus YOR144C, strain elg1, hits give low values 1 | locus YOR184W, strain ser1, hits give low values 0.981 | locus YOR231W, strain MKK1, hits give low values 0.98 | locus YOR265W, strain rbl2, hits give low values 0.976 | locus YOR270C, strain vph1, hits give low values 1.02 | locus YOR290C, strain snf2, hits give low values 0.996 | locus YOR316C, strain cot1, hits give low values 1.01 | locus YPL051W, strain arl3, hits give low values 1.02 | locus YPL078C, strain atp4, hits give low values 1.04 | locus YPL106C, strain sse1, hits give low values 0.997 | locus YPL240C, strain hsp82, hits give low values 0.976 | locus YPL256C, strain CLN2, hits give low values 0.979 | locus YPR119W, strain clb2, hits give low values 1.01 | locus YPR141C, strain kar3, hits give low values 1.01 | locus YPR163C, strain tif3, hits give low values 1.01 | locus YPR167C, strain met16, hits give low values 1.02 | strain wtn01, hits give low values 0.998
